# Laboratory results from PubChem BioAssay (Tox21).
# The source made the active and inactive calls. Where a call stands in place of a potency, no number is given. The call rests on the fitted dose curve; in most records, active means well fitted curve in the direction sought with a large enough effect in the repeat runs; inconclusive means weak or mixed curves; inactive means flat fitted curve, though single readings scatter.
# Experiment: qHTS assay to test for compound auto fluorescence at 460 nm (blue) in HEK293 cells (AID 720678)
# Settings: blue autofluorescence 405/460 nm; series mostly up to 91.3 µM
# Source text: National Center for Advancing Translational Sciences [NCATS]
# NIH Chemical Genomics Center [NCGC]
# U.S. Environmental Protection Agency [EPA]
# National Institutes of Environmental Health Sciences [NIEHS]
# National Toxicology Program [NTP]
# U.S. Food and Drug Administration [FDA]
# Compound auto fluorescence often interferes with screening of the compound library against various biological targets and signaling pathways. Some of these compounds may have fluorophoric properties. Such properties may interfere with the assay outputs resulting in false positives and/or negatives. To decrease such complications and ensure the compound activities are relevant in terms of biological response, the Tox21 10K compound library was screened for auto fluorescence.
# From the fluorophores used as reporter signals in our screening assays, the auto fluorescence equivalencies of compounds against three fluorophores have been evaluated: Triamterene, Fluorescein and Rose Bengal sodium for blue, green and red fluorescence, respectively. The fluorescence intensities were measured using Excitation/Emission wavelengths at 405/460nm, 485/535nm and 540/590nm for blue, green and red labels, respectively. This assay includes the blue fluorescence data.
# Tox21 Assay Protocol Summary:
# 2,000 HEK293 cells in 5 uL of culture medium containing 10% dialyzed FBS per well were dispensed into black wall/clear bottom 1536-well plates using a Multidrop Combi Dispenser (Thermo Scientific). The assay plates were incubated for 4-5 hr at 37C to allow cell attachment to the well bottom, followed by the transfer of 23 nL compound or DMSO vehicle by a pintool work station (Kalypsys, San Diego, CA). After the assay plates were incubated overnight at 37C and 5% CO2, fluorescence intensities in the assay plates were measured by an Envision (PerkinElmer, Shelton, CT) plate reader using three labels for measuring blue, green and red fluorescence at […] 460, 535 and 590nm respectively.
row,Structure (SMILES),Potency
1,OC1CCCC1,inactive
2,CCc1ccc(O)cc1,inactive
3,c1ccc2ccccc2c1,inactive
4,CN(CCOc1ccc(CC2SC(=O)NC2=O)cc1)c1ccccn1 (stereo not given),inactive
5,C[C@@H]1O[C@@H](OC[C@H]2O[C@@H](Oc3c(-c4ccc(O)c(O)c4)oc4cc(O)cc(O)c4c3=O)[C@H](O)[C@@H](O)[C@@H]2O)[C@H](O)[C@H](O)[C@H]1O,inactive
6,O=C(c1ccc(O)cc1)c1ccc(O)cc1O,inactive
7,Oc1ccc2ccccc2c1,inactive
8,CC(C)(C)C(=O)C1C(=O)c2ccccc2C1=O,inactive
9,CS(=O)(=O)c1ccc([C@@H](O)[C@@H](CO)NC(=O)C(Cl)Cl)cc1,inactive
10,CC1CC(OC(=O)c2ccccc2O)CC(C)(C)C1 (stereo not given),inactive
11,O=S(=O)(Oc1ccc(Cl)cc1Cl)c1ccccc1,inactive
12,CCCCOCCO,inactive
13,CCCCC(CC)COC(C)=O (stereo not given),inactive
14,COC(=O)Nc1nc2ccc(Sc3ccccc3)cc2[nH]1,inactive
15,CCCCC(CC)COC(=O)/C=C\C(=O)OCC(CC)CCCC (stereo not given),inactive
16,CCCCCCCCCC(=O)O,inactive
17,O=c1c(-c2ccc(O)cc2)coc2cc(O)ccc12,inactive
18,CN(C)c1cccc(O)c1,inactive
19,CC1(C)CC(N=C=O)CC(C)(CN=C=O)C1 (stereo not given),inactive
20,O=C(O)c1cc(-c2ccccc2)nc2ccccc12,inactive

row,Structure (SMILES),Potency
1,Nc1cc(-c2ccncc2)c[nH]c1=O,inactive
2,CCCCCC/C=C/CCCCCCCC(=O)O,inactive
3,NS(=O)(=O)c1cc2c(cc1Cl)NC=NS2(=O)=O,inactive
4,Oc1ccc(OCc2ccccc2)cc1,inactive
5,CCCCC(CC)C(=O)OCCOCCOCCOC(=O)C(CC)CCCC (stereo not given),inactive
6,CC(=O)[C@@]1(O)CC[C@H]2[C@@H]3CCC4=CC(=O)CC[C@]4(C)[C@H]3CC[C@@]21C,inactive
7,O=S(=O)(O)CCS,inactive
8,COCC(C)O (stereo not given),inactive
9,CCc1ccccc1O,inactive
10,Nc1c(S(=O)(=O)O)cc(Br)c2c1C(=O)c1ccccc1C2=O,inactive
11,COC(=O)c1ccc(C(=O)OC)cc1,inactive
12,CS(=O)(=O)Nc1ccc([N+](=O)[O-])cc1Oc1ccccc1,inactive
13,OC[C@@H](O)[C@@H](O)[C@H](O)[C@@H](O)CO,inactive
14,CC(C)NCC(O)COc1cccc2ccccc12 (stereo not given),inactive
15,O=C1CCCCC1,inactive
16,NC(=O)NNc1ccccc1,inactive
17,C=C(C)C(=O)OCC(CC)(COC(=O)C(=C)C)COC(=O)C(=C)C,inactive
18,O=C(O)c1ccc([N+](=O)[O-])cc1,inactive
19,OCC1CCCO1 (stereo not given),inactive
20,NCCc1ccc(O)c(O)c1,inactive
